Data: PubChem BioAssay (NCI)
The panel holds about 83,000 compounds, 20% with a hit somewhere; the sample as a whole holds those more often.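 The test compound was applied at a single concentration to cells in 96-well plates for 48 hours, and percent growth was recorded.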

How the values were obtained:
Assay in all cases: NCI-60 one-dose screen, 48 h (100 = growth as untreated, 0 = no growth, -100 = all killed); active means growth percent below 10; inactive means the rest
[1] = system: DU-145 prostate; conditions: 10 µM
[2] = system: K-562 leukemia; conditions: 10 µM
[3] = system: MALME-3M melanoma; conditions: 10 µM
[4] = system: MDA-MB-231 breast; conditions: 10 µM
[5] = system: RXF 393 renal; conditions: 10 µM
[6] = system: SF-268 CNS; conditions: 10 µM
[7] = system: SF-295 CNS; conditions: 10 µM
[8] = system: SF-539 CNS; conditions: 10 µM
[9] = system: UACC-257 melanoma; conditions: 10 µM
[10] = system: M14 melanoma; conditions: 10 µM
[11] = system: HCT-15 colon; conditions: 10 µM
[12] = system: HT29 colon; conditions: 10 µM
[13] = system: SNB-75 CNS; conditions: 10 µM
[14] = system: U251 CNS; conditions: 10 µM
[15] = system: PC-3 prostate; conditions: 10 µM
[16] = system: SK-MEL-5 melanoma; conditions: 10 µM
[17] = system: UACC-62 melanoma; conditions: 10 µM unless noted
[18] = system: SK-MEL-28 melanoma; conditions: 10 µM
[19] = system: LOX IMVI melanoma; conditions: 10 µM
[20] = system: SNB-19 CNS; conditions: 10 µM

Measured: growth

NCCC(=O)c1ccc(Cl)cc1
inactive: [1] 108% | [2] 98.1% | [3] 109% | [4] 110% | [5] 114% | [6] 100% | [7] 105% | [8] 104% | [9] 101% | [10] 102% | [11] 107% | [12] 106% | [13] 96.1% | [14] 105% | [15] 97.2% | [16] 99.5% | [17] 112% | [18] 109%

C#Cc1cccc(NC(=O)c2ccc(Cl)cc2Cl)c1
inactive: [1] 112% | [2] 85.5% | [3] 108% | [4] 118% | [5] 105% | [6] 98.9% | [7] 107% | [8] 95.7% | [9] 108% | [10] 98% | [11] 87.6% | [12] 100% | [13] 106% | [14] 91.3% | [15] 82.6% | [16] 91.1% | [19] 98.5% | [18] 102%

NCC(=O)CCC(=O)O
inactive: [1] 121% | [2] 109% | [3] 101% | [4] 107% | [5] 98.3% | [6] 101% | [7] 106% | [8] 110% | [9] 105% | [10] 113% | [11] 106% | [12] 104% | [13] 104% | [20] 113% | [14] 96.7% | [15] 100% | [17] 114% | [19] 99.6% | [18] 103%

COc1ccc(C(C)C=O)cc1 (configuration not stated)
inactive: [1] 109% | [2] 104% | [3] 133% | [4] 110% | [5] 139% | [6] 114% | [7] 115% | [8] 99% | [9] 117% | [10] 109% | [11] 93.8% | [12] 112% | [13] 88.4% | [20] 107% | [14] 107% | [16] 123% | [17] 106% | [19] 105% | [18] 116%

COc1cc(/C=C(\C#N)C(=O)c2ccccc2)ccc1OCc1ccccc1
inactive: [1] 102% | [2] 120% | [3] 86.1% | [4] 94.6% | [5] 100% | [6] 93.2% | [7] 103% | [8] 99.9% | [9] 106% | [10] 97.5% | [11] 98.9% | [12] 105% | [13] 91.7% | [20] 100% | [15] 95.2% | [16] 102% | [17] 97.2% | [19] 90.9%
